Data on 35 compounds can be found in PubChem BioAssay (NCATS).

Each structure is given as a SMILES string. Records with an inconclusive call do not appear. Where a call stands in place of a potency, no number is given. Activity calls are given as the source filed them. Unless noted, calls follow the shape of the dose curve; as a rule, active = well fitted curve in the direction sought with a large enough effect; inconclusive = small, poorly fitted or top-dose-only effect, or another doubt; inactive = no such curve, though single readings can be large; an effect the other way counts as inactive or inconclusive.

Experiment [1] in a line: Confirmation and Secondary Assay for Modulators of Hemoglobin Beta Chain Splicing at IVS2 654 locus (AID 910).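 Also: HeLa cells stably carrying EGFP split by mutant beta-globin IVS2-654 intron.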 In outline:
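HeLa cells stably expressing EGFP interrupted by β-globin IVS2-654 intron, seeded overnight in Opti-MEM/2% FCS, then treated 2 days at 37 °C. Restored splicing read as total peak GFP intensity per well by laser scanning cytometry (488 nm excitation, 500–520 nm emission); 500 nM antisense PNA as control.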

The nature of experiment [2]: Confirmation and Secondary Assay for Modulators of Hemoglobin Beta Chain Splicing at IVS2 705 locus (AID 930).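 Also: HeLa cells stably expressing the EGFP-705 splicing reporter; GFP fluorescence per well restored by corrected splicing of the IVS2-705 intron in EGFP.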 In short, it runs like this: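 HeLa IVS2-705 EGFP reporter cells, 500/well, compound 2 d at 37C; correct splicing yields fluorescent EGFP. Control: 500 nM antisense PNA. Read-out: total peak GFP intensity.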
The nature of experiment [3]: qHTS Assay for Lipid Storage Modulators (AID 1519; calls by dose curve). As to conditions: Drosophila S3 cells, BODIPY lipid droplet/cell ratio, laser cytometry, cells loaded with oleic acid. In short, it runs like this:
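Cells seeded at 5,000 per well were treated with compounds over a concentration series and loaded with oleic acid (400 uM, as added). Lipid droplet fluorescence (488 nm excitation, 500-530 nm channel) was read by laser-scanning cytometry and normalized to 20 uM Triacsin C.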
(Quantitative high-throughput screening tests each substance at several concentrations.)

The target of experiment [4] is Calcium and integrin-binding protein 1 (Homo sapiens) (UniProt Q99828). Nature of the experiment: Confirmatory qHTS for Identification of Calcium Integrin Binding Protein 1 (CIB1) Competitor (AID 1508617). Also: nearly all actives have a fitted effect of over 65% in size. Also: potency is read from the fitted curve at half-maximal effect. In outline: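 Binding competition between test compounds and fluorescent alphaIIb peptide for 1 uM CIB1-GST is monitored by FP at 480/540 nm. Final compound range is up to 114 uM; unlabeled peptide serves as reference competitor.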

Experiment [5] shares this target. The experiment is described as follows: Primary qHTS for Identification of Calcium Integrin Binding Protein 1 (CIB1) Competitor (AID 1508620). Also: potency is read from the fitted curve at half-maximal effect. As to activity change, negative = inhibition: top concentration of the series differs between compounds. In short, it runs like this: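 Fluorescence polarization competition: GST-tagged CIB1 (1 uM final) preincubated with compound 15 min at room temperature, then FITC-labelled alphaIIb peptide (100 nM final) added. After 15 min at room temperature, polarization read at Ex 480/Em 540.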

Experiment [6] in a line: qHTS for Inhibitors of Ubiquitin-specific Protease USP2a Using CHOP2 as the Reporter: K633 Counterscreen (AID 652168). In outline:
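Cell-free interference counterscreen without USP2a: compounds pinned into enzyme-free buffer (20 mM Tris pH 8, 2 mM beta-mercaptoethanol, 0.05% Chaps), then DiUb K48-4IQF substrate added (100 nM stock); fluorescence read kinetically, Ex 525/Em 598.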

A short description of experiment [7]: qHTS for Inhibitors of Ubiquitin-specific Protease USP2a Using CHOP2 as the Reporter: Cytotox Assay (AID 652170). Also: nearly all actives have a fitted effect of over 70% in size. Also: potency is read from the fitted curve at half-maximal effect. In outline:
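HCT116 human colon cancer cells, 600 per well in DMEM with 10% FBS, exposed to compounds for 72 hr at 37 deg C. ATP measured by CellTiter-Glo luminescence, normalized to DMSO cells and no-cell background.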

In experiment [8] the target is Ubiquitin carboxyl-terminal hydrolase 2 (Homo sapiens) (UniProt O75604). The experiment is described as follows: qHTS for Inhibitors of Ubiquitin-specific Protease USP2a Using CHOP2 as the Reporter: K484 Substrate (AID 652173).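 Also: cleavage of internally quenched K48 di-ubiquitin substrate measured as rising fluorescence over time; potency is read from the fitted curve at half-maximal effect; nearly all actives have a fitted effect of over 70% in size.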 In short, it runs like this:
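USP2 (dispensed at 5 nM) was pinned with compounds, then DiUb K48 internally quenched fluorescent substrate (dispensed at 100 nM) was added. The buffer was 20 mM Tris pH 8, 2 mM beta-mercaptoethanol and 0.05% CHAPS. Cleavage was read kinetically as rising fluorescence, Ex 525/Em 598.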

Ubiquitin carboxyl-terminal hydrolase 2 (Homo sapiens), sequence (O75604 whole entry, looked up): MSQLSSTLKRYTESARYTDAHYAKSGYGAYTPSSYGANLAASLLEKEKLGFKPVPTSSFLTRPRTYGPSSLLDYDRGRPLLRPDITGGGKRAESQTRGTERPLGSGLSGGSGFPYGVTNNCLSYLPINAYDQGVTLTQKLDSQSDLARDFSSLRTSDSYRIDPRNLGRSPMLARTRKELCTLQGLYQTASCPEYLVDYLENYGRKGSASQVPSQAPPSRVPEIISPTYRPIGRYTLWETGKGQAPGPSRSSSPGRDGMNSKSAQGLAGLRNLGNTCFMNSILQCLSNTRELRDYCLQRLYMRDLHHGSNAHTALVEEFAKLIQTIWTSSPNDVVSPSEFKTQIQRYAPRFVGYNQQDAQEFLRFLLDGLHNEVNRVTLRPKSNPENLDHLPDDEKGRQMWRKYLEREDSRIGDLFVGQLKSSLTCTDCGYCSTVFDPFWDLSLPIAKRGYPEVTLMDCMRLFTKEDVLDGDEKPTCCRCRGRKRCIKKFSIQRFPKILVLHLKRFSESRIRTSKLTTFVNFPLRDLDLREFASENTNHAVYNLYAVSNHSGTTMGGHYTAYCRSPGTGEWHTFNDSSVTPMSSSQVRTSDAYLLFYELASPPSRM
Calcium and integrin-binding protein 1 (Homo sapiens), sequence (Q99828 whole entry, looked up): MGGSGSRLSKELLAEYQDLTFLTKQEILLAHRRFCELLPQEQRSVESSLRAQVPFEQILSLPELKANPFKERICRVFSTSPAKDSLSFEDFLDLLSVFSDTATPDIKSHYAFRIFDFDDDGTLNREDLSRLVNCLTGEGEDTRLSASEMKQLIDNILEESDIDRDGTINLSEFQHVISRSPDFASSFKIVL

`NC[C@@H](O)c1ccc(O)c(O)c1`: the call in experiment [1] and in experiment [2] was inactive. For the same compound, in experiment [3] (at 57.5 µM (top of the series)), the activity change, negative = inhibition was 7.77% (inactive). Moreover, the figures for the max response in experiment [3] (measured here: cell count channel max response) and in experiment [3] (measured here: lipid channel max response) were 7.41% and 16.7%, respectively. Besides, the Potency result in experiment [4] and in experiment [5] was “inactive” in each case. With `O=C(NCCc1nc2ccccc2n1CCOc1ccc(C(F)(F)F)cc1)C1CCCCC1`, in experiment [5], the Potency entry was “inactive”. Same read-out and setting: next, `O=C1CCc2cc(S(=O)(=O)Nc3ccc4ccccc4c3)ccc2N1`: “inactive”. With `Cc1ccc(S(=O)(=O)Nc2ccc(Br)cc2C(=O)Nc2nc(-c3ccccc3)cs2)cc1`, in experiment [6], the result was inactive. For the same compound, the Potency in experiment [7] is 4.69 µM (active); in experiment [8], 0.968 µM (active). For the same compound, the Potency result in experiment [4] is “inactive”. For the compound `N#Cc1ccc(NS(=O)(=O)c2ccc(NC(=O)Cc3ccc(F)c(Cl)c3)cc2)cc1`, in experiment [8], the Potency was 24.3 µM (active). Further, the Potency entry in experiment [4] is “inactive”. Regarding `NC(=O)C1CCN(c2ncc(Br)s2)CC1`, the Potency in experiment [4] is 50.1 µM (active); in experiment [5], 39.8 µM (active). As for `N#Cc1ccc(NS(=O)(=O)c2ccc(NC(=O)Cc3ccc(Cl)c(Cl)c3)cc2)cc1`, the Potency result in experiment [7] and in experiment [4] was “inactive” in each case. Also, the Potency in experiment [8] was 7.69 µM (active). `O=[S+]([O-])(NCc1nccs1)c1ccc(Nc2nc(-c3ccccc3)cs2)cc1`: the compound was classed as inactive in experiment [6]. Moreover, the Potency entry in experiment [7] was “inactive”. Besides, in experiment [4], the Potency is 50.1 µM (active). Turning to `O=C(Cc1ccccc1)Nc1sc2c(c1C(=O)Nc1ccc(Cl)cc1)CCOC2`, in experiment [5], the Potency result was “inactive”. The same measure, in the same setting: the value for `Cc1ccc(N2CCC(CNc3nc(-c4ccccc4C(C)C)ncc3C)CC2)cn1` was “inactive”.

`Oc1ccc(-c2ccccc2F)c2cccnc12`: the Potency entry in experiment [5] was “inactive”. Turning to `Cc1ccc(CSc2nnc(-c3cccc4ccccc34)o2)cc1`, in experiment [5], the Potency entry was “inactive”. Take `NC(=O)C1CCN(c2ncnc(-c3ccc4c(c3)OCCCO4)n2)CC1`: the Potency entry in experiment [5] is “inactive”.

Regarding `Cc1cc(-c2nnc3n2CCCCC3)c(C)n1-c1ccc(Cl)c(Cl)c1`, in experiment [5], the Potency result was “inactive”. For `c1ccc(CNCc2nnc(-c3cc4ccccc4[nH]3)o2)cc1`, the Potency entry in experiment [5] is “inactive”. Same read-out and setting: the value for `O=C(Nc1ccccc1)Nc1nc(Nc2cc(F)cc(F)c2)nc(NC2CCCC2)n1` was “inactive”; that for `FC(F)(F)c1ccccc1-c1nc(NCc2ccc(-c3cccnc3)cc2)c2[nH]cnc2n1` was “inactive”; that for `O=C(CNC(=O)c1ccc2cc[nH]c2c1)OC(C(=O)Nc1cc(C(F)(F)F)ccc1Cl)c1ccccc1` (stereo not given) was “inactive”. On to `Cc1ccnc(NC(=S)N2CCN(C)CC2)c1`, for which the Potency entry in experiment [5] was “inactive”.

With `Cc1ccc(C(=O)Oc2ccc(-c3nc4ccccc4[nH]3)cc2)cc1Br`, the Potency result in experiment [5] was “inactive”. `CC(=O)Nc1sc2c(c1-c1ccc(C(N)=O)cc1)CCNC2`: in experiment [5], the Potency result is “inactive”. Regarding `CC(C)(C)OC(=O)N1CCN(c2cnc(NCc3ccc(-c4ccc(C#N)cc4)o3)cn2)CC1`, the Potency result in experiment [5] was “inactive”. On to `CCc1cccc(Nc2nn3c(=O)c4ccccc4nc3s2)c1`, for which the Potency result in experiment [5] was “inactive”. Consider `Cc1ccc(S(=O)(=O)N2CCN(S(=O)(=O)c3ccc4c(c3)OCCO4)CC2)cc1`, for which, in experiment [5], the Potency entry was “inactive”. `COC(=O)c1c(-c2ccccc2)no[n+]1[O-]`: the Potency result in experiment [5] was “inactive”. Regarding `S=c1[nH]c2ccccc2n1CCc1ccccc1`, in experiment [5], the Potency entry is “inactive”.

Regarding `Cc1ccc(CNc2ccc(N3CCN(C)CC3)cc2)cc1`, the Potency result in experiment [5] is “inactive”. In the case of `Cc1ccccc1C(=O)N1CCc2cc(-c3nc(NC(=O)Cc4ccccc4)sc3C)ccc21`, in experiment [5], the Potency result is “inactive”. Turning to `CC(C)c1ccccc1-c1nccc(NCc2ccc(-c3ccnc(C(F)(F)F)c3)cc2)n1`, the Potency result in experiment [5] is “inactive”.

In the case of `N#Cc1c(-c2ccccc2C(F)(F)F)nc2ccccc2c1NCc1ccc(-c2cccnc2)cc1`, the Potency result in experiment [5] is “inactive”. Still for that read-out and setting: the value for `O=S(=O)(c1ccc(Br)cc1)N1CCN(S(=O)(=O)c2ccc3c(c2)OCCO3)CC1` was “inactive”; that for `c1c[nH]c(C2CCN(c3ncc(-c4ccc5c(c4)OCCCO5)s3)CC2)n1` was “inactive”; that for `COc1ccc(C2Nc3ccccc3C(=O)N2CCO)cc1COc1ccc(NC(C)=O)cc1` (stereo not given) was “inactive”. With `COc1cc(O)c(C(CC(=O)N2CCCC2)c2ccc3c(c2)OCO3)c(OC)c1` (stereo not given), the Potency entry in experiment [5] was “inactive”. Regarding `COc1cccc(C2c3c(ncn(-c4cccc(Br)c4)c3=N)Oc3ccc4ccccc4c32)c1` (stereo not given), the Potency entry in experiment [5] was “inactive”.
